# Reference: PubChem BioAssay (NCATS)
# Values joined by “and” are separate entries in the source; they are usually repeats but may differ in a detail not shown here. Identical values can stand only once. Values without a mark were called inactive. Calls come from the whole dose curve.
# Biological target: Glucocorticoid receptor (Homo sapiens) (UniProt P04150)
# Test: GR-EFC Redistribution (AID 451)
# Conditions: CHO-K1 GR-EFC translocation, beta-gal luminescence, 2 h
# Method in brief: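 CHO-K1 cells expressing nuclear EA and GR-ED fragments of b-gal; compounds titrated up to 46 uM final, 2 h at 37 C. GR nuclear translocation read as complemented b-gal luminescence after 1 h RT detection.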
# Potency is the fitted concentration of half-maximal effect.
# Sequence of Glucocorticoid receptor (Homo sapiens) (P04150 whole entry, looked up): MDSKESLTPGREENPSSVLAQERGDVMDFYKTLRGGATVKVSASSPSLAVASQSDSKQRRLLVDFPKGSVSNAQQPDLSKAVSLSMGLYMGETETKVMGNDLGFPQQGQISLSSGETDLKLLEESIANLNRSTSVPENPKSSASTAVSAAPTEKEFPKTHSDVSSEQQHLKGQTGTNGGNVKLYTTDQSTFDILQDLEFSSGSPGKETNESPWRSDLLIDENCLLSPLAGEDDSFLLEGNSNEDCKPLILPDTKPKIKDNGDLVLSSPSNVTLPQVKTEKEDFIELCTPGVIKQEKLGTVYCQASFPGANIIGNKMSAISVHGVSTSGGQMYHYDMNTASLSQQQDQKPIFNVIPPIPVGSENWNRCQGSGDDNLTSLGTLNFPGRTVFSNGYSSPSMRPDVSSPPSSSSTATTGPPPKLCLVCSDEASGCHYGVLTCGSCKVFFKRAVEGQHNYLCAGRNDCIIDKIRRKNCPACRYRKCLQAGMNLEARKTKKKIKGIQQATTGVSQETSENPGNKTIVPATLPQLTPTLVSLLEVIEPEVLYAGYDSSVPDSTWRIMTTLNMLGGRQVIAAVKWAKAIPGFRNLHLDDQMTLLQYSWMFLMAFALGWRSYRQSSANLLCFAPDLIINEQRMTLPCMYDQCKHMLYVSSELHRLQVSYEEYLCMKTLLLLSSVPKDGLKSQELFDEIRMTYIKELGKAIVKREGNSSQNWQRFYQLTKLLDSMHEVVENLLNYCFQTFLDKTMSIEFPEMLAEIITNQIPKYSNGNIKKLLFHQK
row,SMILES,Potency
1,C[N+](C)(C)CCCCCCCCCC[N+](C)(C)C,> 46 µM and > 20.6 µM
2,CN(C(=O)CCCOc1ccc2[nH]c(=O)ccc2c1)C1CCCCC1,> 46 µM
3,COc1cc(C(=O)OCCCN2CCCN(CCCOC(=O)c3cc(OC)c(OC)c(OC)c3)CC2)cc(OC)c1OC,> 46 µM and > 20.6 µM
4,O=C(CCCN1CCC(O)(c2cccc(C(F)(F)F)c2)CC1)c1ccc(F)cc1,> 46 µM
5,FC(F)(F)c1ccccc1-n1ccnc1,> 46 µM
6,CC1=C(C)C(=O)C(CCCCC#CCCCC#CCO)=C(C)C1=O,> 46 µM
7,Brc1c(NC2=NCCN2)ccc2nccnc12,> 46 µM
8,CCN(CC)CCNC(=O)c1ccc(NC(C)=O)cc1,> 46 µM
